# Among all 5,500 compounds or so, about 2,000 (36%) were called active. Roughly 18% stayed inconclusive and do not appear here. The list shows a part of the results. A number with no mark means an inactive call. No stated cut-off is given here; in the data, active means normalized growth mostly below about 0.91 (no sharp cut-off); inconclusive means no clear call, values can overlap the other calls; inactive means mostly above about 0.92.
# Assay: chemical genetic growth profiling, strain panel (AID 1159580);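 further: tested at 20 µM; growth read once vehicle control cultures reached saturation at 30 °C; 1 = growth at the plate median or of vehicle wells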
# Conditions: growth OD
# [1] = S. cerevisiae deletion strains, locus YHR030C, strain SLT2, stronger effect = lower value
# [2] = S. cerevisiae deletion strains, locus YHR079C, strain IRE1, stronger effect = lower value
# [3] = S. cerevisiae deletion strains, locus YJL095W, strain BCK1, stronger effect = lower value
# [4] = S. cerevisiae deletion strains, locus YJR066W, strain TOR1, stronger effect = lower value
# [5] = S. cerevisiae deletion strains, locus YLR113W, strain HOG1, stronger effect = lower value
# [6] = S. cerevisiae deletion strains, locus YNL183C, strain NPR1, stronger effect = lower value
# [7] = S. cerevisiae deletion strains, locus YOR231W, strain MKK1, stronger effect = lower value
# [8] = S. cerevisiae deletion strains, locus YPL256C, strain CLN2, stronger effect = lower value
# [9] = S. cerevisiae deletion strains, locus YAL013W, strain DEP1, stronger effect = lower value
# [10] = S. cerevisiae deletion strains, locus YGR078C, strain PAC10, stronger effect = lower value
# [11] = S. cerevisiae deletion strains, locus YNL128W, strain TEP1, stronger effect = lower value
# [12] = S. cerevisiae deletion strains, locus YPL241C, strain CIN2, stronger effect = lower value
smiles,measurement,setting,value
CN1CCCC(n2nc(Cc3ccc(Cl)cc3)c3ccccc3c2=O)CC1 (stereo unspecified),normalized growth,"S. cerevisiae deletion strains, locus YAL021C, strain ccr4, stronger effect = lower value",1.01
same,normalized growth,"S. cerevisiae deletion strains, locus YAL026C, strain drs2, stronger effect = lower value",1
same,normalized growth,"S. cerevisiae deletion strains, locus YAL030W, strain snc1, stronger effect = lower value",0.999
same,normalized growth,"S. cerevisiae deletion strains, locus YBL061C, strain skt5, stronger effect = lower value",1
same,normalized growth,"S. cerevisiae deletion strains, locus YBR009C, strain hhf1, stronger effect = lower value",0.93
same,normalized growth,"S. cerevisiae deletion strains, locus YBR023C, strain chs3, stronger effect = lower value",1.02
same,normalized growth,"S. cerevisiae deletion strains, locus YBR171W, strain sec66, stronger effect = lower value",0.989
same,normalized growth,"S. cerevisiae deletion strains, locus YBR231C, strain swc5, stronger effect = lower value",0.984
same,normalized growth,"S. cerevisiae deletion strains, locus YBR279W, strain paf1, stronger effect = lower value",1.02
same,normalized growth,"S. cerevisiae deletion strains, locus YCL011C, strain gbp2, stronger effect = lower value",0.989
same,normalized growth,"S. cerevisiae deletion strains, locus YCL016C, strain dcc1, stronger effect = lower value",1.04
same,normalized growth,"S. cerevisiae deletion strains, locus YCL061C, strain MRC1, stronger effect = lower value",0.968
same,normalized growth,"S. cerevisiae deletion strains, locus YCL069W, strain vba3, stronger effect = lower value",0.988
same,normalized growth,"S. cerevisiae deletion strains, locus YCR088W, strain abp1, stronger effect = lower value",0.991
same,normalized growth,"S. cerevisiae deletion strains, locus YDL005C, strain med2, stronger effect = lower value",0.999
same,normalized growth,"S. cerevisiae deletion strains, locus YDL040C, strain nat1, stronger effect = lower value",1
same,normalized growth,"S. cerevisiae deletion strains, locus YDR001C, strain nth1, stronger effect = lower value",1
same,normalized growth,"S. cerevisiae deletion strains, locus YDR069C, strain doa4, stronger effect = lower value",0.996
same,normalized growth,"S. cerevisiae deletion strains, locus YDR137W, strain rgp1, stronger effect = lower value",1.25 [resistant] (active)
same,normalized growth,"S. cerevisiae deletion strains, locus YDR159W, strain sac3, stronger effect = lower value",0.912
same,normalized growth,"S. cerevisiae deletion strains, locus YDR195W, strain ref2",0.972
same,normalized growth,"S. cerevisiae deletion strains, locus YDR297W, strain sur2, stronger effect = lower value",0.99
same,normalized growth,"S. cerevisiae deletion strains, locus YDR334W, strain swr1, stronger effect = lower value",0.981
same,normalized growth,"S. cerevisiae deletion strains, locus YDR335W, strain msn5, stronger effect = lower value",1.01
same,normalized growth,"S. cerevisiae deletion strains, locus YDR392W, strain spt3, stronger effect = lower value",0.772
same,normalized growth,"S. cerevisiae deletion strains, locus YEL003W, strain gim4, stronger effect = lower value",0.948
same,normalized growth,"S. cerevisiae deletion strains, locus YEL037C, strain rad23, stronger effect = lower value",0.992
same,normalized growth,"S. cerevisiae deletion strains, locus YEL061C, strain CIN8 (second series), stronger effect = lower value",0.983
same,normalized growth,"S. cerevisiae deletion strains, locus YER015W, strain faa2, stronger effect = lower value",0.966
same,normalized growth,"S. cerevisiae deletion strains, locus YER016W, strain bim1, stronger effect = lower value",1.03
same,normalized growth,"S. cerevisiae deletion strains, locus YER111C, strain swi4, stronger effect = lower value",1.01
same,normalized growth,"S. cerevisiae deletion strains, locus YER155C, strain BEM2 (second series), stronger effect = lower value",0.884
same,normalized growth,"S. cerevisiae deletion strains, locus YFR010W, strain ubp6, stronger effect = lower value",0.941
same,normalized growth,"S. cerevisiae deletion strains, locus YGL167C, strain pmr1, stronger effect = lower value",0.982
same,normalized growth,"S. cerevisiae deletion strains, locus YGL173C, strain kem1, stronger effect = lower value",0.964
same,normalized growth,"S. cerevisiae deletion strains, locus YGL227W, strain vid30, stronger effect = lower value",1
same,normalized growth,"S. cerevisiae deletion strains, locus YGL240W, strain doc1, stronger effect = lower value",0.942
same,normalized growth,"S. cerevisiae deletion strains, locus YGL253W, strain hxk2, stronger effect = lower value",1.02
same,normalized growth,"S. cerevisiae deletion strains, locus YHR013C, strain ard1, stronger effect = lower value",0.994
same,normalized growth,"S. cerevisiae deletion strains, locus YHR027C, strain rpn1, stronger effect = lower value",0.944
same,normalized growth,[1],1.03
same,normalized growth,[2],1.02
same,normalized growth,"S. cerevisiae deletion strains, locus YHR142W, strain chs7, stronger effect = lower value",1.02
same,normalized growth,"S. cerevisiae deletion strains, locus YJL092W, strain hpr5, stronger effect = lower value",0.981
same,normalized growth,"S. cerevisiae deletion strains, locus YJL095W, strain BCK1 (second series), stronger effect = lower value",0.996
same,normalized growth,[3],0.979
same,normalized growth,"S. cerevisiae deletion strains, locus YJL115W, strain asf1, stronger effect = lower value",1.02
same,normalized growth,"S. cerevisiae deletion strains, locus YJL129C, strain trk1, stronger effect = lower value",1.07
same,normalized growth,"S. cerevisiae deletion strains, locus YJL154C, strain vps35, stronger effect = lower value",0.992
same,normalized growth,"S. cerevisiae deletion strains, locus YJL164C, strain tpk1, stronger effect = lower value",0.964
same,normalized growth,"S. cerevisiae deletion strains, locus YJL166W, strain qcr8, stronger effect = lower value",0.96
same,normalized growth,"S. cerevisiae deletion strains, locus YJL187C, strain SWE1, stronger effect = lower value",1.01
same,normalized growth,[4],0.99
same,normalized growth,"S. cerevisiae deletion strains, locus YKL160W, strain elf1, stronger effect = lower value",1.04
same,normalized growth,"S. cerevisiae deletion strains, locus YKR026C, strain gcn3, stronger effect = lower value",0.995
same,normalized growth,"S. cerevisiae deletion strains, locus YKR091W, strain srl3, stronger effect = lower value",1
same,normalized growth,"S. cerevisiae deletion strains, locus YLL001W, strain dnm1, stronger effect = lower value",0.958
same,normalized growth,"S. cerevisiae deletion strains, locus YLL026W, stronger effect = lower value",1
same,normalized growth,"S. cerevisiae deletion strains, locus YLL041C, strain sdh2, stronger effect = lower value",0.99
same,normalized growth,"S. cerevisiae deletion strains, locus YLR027C, strain aat2, stronger effect = lower value",1.01
same,normalized growth,[5],0.975
same,normalized growth,"S. cerevisiae deletion strains, locus YLR221C, strain rsa3, stronger effect = lower value",0.954
same,normalized growth,"S. cerevisiae deletion strains, locus YLR258W, strain gsy2, stronger effect = lower value",1.02
same,normalized growth,"S. cerevisiae deletion strains, locus YLR262C, strain YPT6 (second series), stronger effect = lower value",1.06
same,normalized growth,"S. cerevisiae deletion strains, locus YLR320W, strain mms22, stronger effect = lower value",0.905
same,normalized growth,"S. cerevisiae deletion strains, locus YLR342W, strain FKS1, stronger effect = lower value",1
same,normalized growth,"S. cerevisiae deletion strains, locus YLR357W, strain rsc2, stronger effect = lower value",0.949
same,normalized growth,"S. cerevisiae deletion strains, locus YLR370C, strain arc18, stronger effect = lower value",1.02
same,normalized growth,"S. cerevisiae deletion strains, locus YLR384C, strain iki3, stronger effect = lower value",0.996
same,normalized growth,"S. cerevisiae deletion strains, locus YML120C, strain ndi1, stronger effect = lower value",0.95
same,normalized growth,"S. cerevisiae deletion strains, locus YMR058W, strain fet3, stronger effect = lower value",0.961
same,normalized growth,"S. cerevisiae deletion strains, locus YMR125W, strain sto1, stronger effect = lower value",0.983
same,normalized growth,"S. cerevisiae deletion strains, locus YMR129W, stronger effect = lower value",1
same,normalized growth,"S. cerevisiae deletion strains, locus YMR205C, strain PFK2, stronger effect = lower value",0.981
same,normalized growth,"S. cerevisiae deletion strains, locus YMR231W, strain pep5, stronger effect = lower value",1
same,normalized growth,"S. cerevisiae deletion strains, locus YNL071W, strain lat1, stronger effect = lower value",0.993
same,normalized growth,[6],0.975
same,normalized growth,"S. cerevisiae deletion strains, locus YNL209W, strain ssb2, stronger effect = lower value",0.993
same,normalized growth,"S. cerevisiae deletion strains, locus YNL248C, strain rpa49, stronger effect = lower value",1
same,normalized growth,"S. cerevisiae deletion strains, locus YNL322C, strain KRE1 (second series), stronger effect = lower value",1.01
same,normalized growth,"S. cerevisiae deletion strains, locus YNR049C, strain mso1, stronger effect = lower value",1
same,normalized growth,"S. cerevisiae deletion strains, locus YOR001W, strain rrp6, stronger effect = lower value",0.902
same,normalized growth,"S. cerevisiae deletion strains, locus YOR070C, strain gyp1, stronger effect = lower value",1.01
same,normalized growth,"S. cerevisiae deletion strains, locus YOR080W, strain dia2, stronger effect = lower value",0.98
same,normalized growth,"S. cerevisiae deletion strains, locus YOR083W, strain WHI5, stronger effect = lower value",0.966
same,normalized growth,"S. cerevisiae deletion strains, locus YOR106W, strain vam3, stronger effect = lower value",0.993
same,normalized growth,[7],0.993
same,normalized growth,"S. cerevisiae deletion strains, locus YOR265W, strain rbl2, stronger effect = lower value",0.998
same,normalized growth,"S. cerevisiae deletion strains, locus YOR270C, strain vph1, stronger effect = lower value",0.93
same,normalized growth,"S. cerevisiae deletion strains, locus YOR290C, strain snf2, stronger effect = lower value",1.01
same,normalized growth,"S. cerevisiae deletion strains, locus YPL051W, strain arl3, stronger effect = lower value",1.05
same,normalized growth,"S. cerevisiae deletion strains, locus YPL078C, strain atp4, stronger effect = lower value",1.01
same,normalized growth,"S. cerevisiae deletion strains, locus YPL106C, strain sse1, stronger effect = lower value",1.08
same,normalized growth,"S. cerevisiae deletion strains, locus YPL240C, strain hsp82, stronger effect = lower value",1
same,normalized growth,[8],1.01
O=C1CCO1,normalized growth,[1],0.984
same,normalized growth,[2],0.99
same,normalized growth,[3],0.999
same,normalized growth,[4],0.946
same,normalized growth,[5],0.942
same,normalized growth,[6],0.951
same,normalized growth,[7],0.996
same,normalized growth,[8],0.992
CC1(C)/C(=N/OC(=O)c2cccc(C(F)(F)F)c2)[C@]2(C)CCC1C2,normalized growth,[9],1.01
same,normalized growth,"S. cerevisiae deletion strains, locus YBR229C, strain ROT2, stronger effect = lower value",1.01
same,normalized growth,"S. cerevisiae deletion strains, locus YDL101C, strain DUN1, stronger effect = lower value",1.04
same,normalized growth,"S. cerevisiae deletion strains, locus YDL134C, strain PPH21, stronger effect = lower value",1
same,normalized growth,"S. cerevisiae deletion strains, locus YDR150W, strain NUM1, stronger effect = lower value",0.989
same,normalized growth,"S. cerevisiae deletion strains, locus YEL061C, strain CIN8, stronger effect = lower value",1.04
same,normalized growth,[10],0.996
same,normalized growth,"S. cerevisiae deletion strains, locus YGR229C, strain SMI1, stronger effect = lower value",0.999
same,normalized growth,[1],0.88
same,normalized growth,"S. cerevisiae deletion strains, locus YHR087W, strain rtc3, stronger effect = lower value",0.99
same,normalized growth,"S. cerevisiae deletion strains, locus YJR043C, strain POL32, stronger effect = lower value",0.978
same,normalized growth,"S. cerevisiae deletion strains, locus YJR075W, strain HOC1, stronger effect = lower value",0.979
same,normalized growth,"S. cerevisiae deletion strains, locus YKL190W, strain CNB1, stronger effect = lower value",1.01
same,normalized growth,"S. cerevisiae deletion strains, locus YLR039C, strain RIC1, stronger effect = lower value",0.977
same,normalized growth,"S. cerevisiae deletion strains, locus YLR058C, strain SHM2 (second series), stronger effect = lower value",1.01
same,normalized growth,"S. cerevisiae deletion strains, locus YLR085C, strain ARP6, stronger effect = lower value",1
same,normalized growth,"S. cerevisiae deletion strains, locus YLR262C, strain YPT6, stronger effect = lower value",0.964
same,normalized growth,"S. cerevisiae deletion strains, locus YML094W, strain GIM5, stronger effect = lower value",1.18 [resistant] (active)
same,normalized growth,"S. cerevisiae deletion strains, locus YMR219W, strain ESC1, stronger effect = lower value",0.987
same,normalized growth,"S. cerevisiae deletion strains, locus YMR263W, strain SAP30, stronger effect = lower value",0.967
same,normalized growth,"S. cerevisiae deletion strains, locus YMR307W, strain GAS1, stronger effect = lower value",0.741
same,normalized growth,[11],1.01
same,normalized growth,"S. cerevisiae deletion strains, locus YNL153C, strain GIM3, stronger effect = lower value",0.963
same,normalized growth,"S. cerevisiae deletion strains, locus YNL298W, strain CLA4 (second series), stronger effect = lower value",0.987
same,normalized growth,"S. cerevisiae deletion strains, locus YNL322C, strain KRE1, stronger effect = lower value",1.02
same,normalized growth,"S. cerevisiae deletion strains, locus YNR030W, strain Alg12, stronger effect = lower value",1.01
same,normalized growth,"S. cerevisiae deletion strains, locus YOL006C, strain TOP1, stronger effect = lower value",0.898
same,normalized growth,"S. cerevisiae deletion strains, locus YPL055C, strain LGE1, stronger effect = lower value",1
same,normalized growth,[12],1.01
same,normalized growth,"S. cerevisiae deletion strains, locus YPR135W, strain CTF4, stronger effect = lower value",1.06
same,normalized growth,"S. cerevisiae strains, strain wild type, stronger effect = lower value",0.999
NC(=NCCC[C@H](N)C(=O)O)NO,normalized growth,[9],1.03
same,normalized growth,"S. cerevisiae deletion strains, locus YAL040C, strain CLN3, stronger effect = lower value",1
same,normalized growth,"S. cerevisiae deletion strains, locus YCL061C, strain MRC1 (second series), stronger effect = lower value",1.01
same,normalized growth,"S. cerevisiae deletion strains, locus YDR363W, strain ESC2, stronger effect = lower value",1.02
same,normalized growth,"S. cerevisiae deletion strains, locus YER002W, strain NOP16, stronger effect = lower value",1.01
same,normalized growth,[10],1.02
same,normalized growth,[11],1
same,normalized growth,"S. cerevisiae deletion strains, locus YNL175C, strain NOP13, stronger effect = lower value",1
same,normalized growth,"S. cerevisiae deletion strains, locus YNL197C, strain WHI3, stronger effect = lower value",1.01
same,normalized growth,"S. cerevisiae deletion strains, locus YNL224C, strain SQS1, stronger effect = lower value",0.992
same,normalized growth,"S. cerevisiae deletion strains, locus YOR083W, strain WHI5 (second series), stronger effect = lower value",1.01
same,normalized growth,[12],1.01

# Source: PubChem BioAssay AID1159580 (chemical genetic matrix, 2015)
